This is an account of results in PubChem BioAssay AID540317 (National Center for Advancing Translational Sciences (NCATS), 2011).

SMILES strings stand for the structures. The whole screen tested about 390,000 compounds, of which about 2,200 (0.56%) were called active. Roughly 3% stayed inconclusive and do not appear here. The full list was thinned out, with actives kept by preference. Values without a mark were called inactive. The call rests on the fitted dose curve; in most records, active means well fitted inhibition curve with a large enough effect; inconclusive means small, poorly fitted or top-dose-only effect; inactive means no such curve, though single readings can be large or run the other way.
Potency means the concentration at half of the fitted maximal effect.

Sequence of Chromobox protein homolog 1 (Homo sapiens) (P83916 whole entry, looked up): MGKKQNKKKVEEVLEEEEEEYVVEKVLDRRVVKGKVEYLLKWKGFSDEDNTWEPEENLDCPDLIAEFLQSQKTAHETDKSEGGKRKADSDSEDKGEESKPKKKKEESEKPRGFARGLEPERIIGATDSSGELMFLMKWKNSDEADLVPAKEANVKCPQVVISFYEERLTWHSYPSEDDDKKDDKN

This experiment addresses Chromobox protein homolog 1 (Homo sapiens) (UniProt P83916). Put plainly: HTS for Inhibitors of HP1-beta Chromodomain Interactions with Methylated Histone Tails. Further: nearly all actives have a fitted effect of over 70% in size. To be noted: AlphaScreen HP1-beta / biotin-H3K9me3 peptide binding; series mostly up to 114 µM; activity change, negative = inhibition: at the top concentration. In outline: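 Compound inhibition of the preformed complex between 50 nM HP1-beta and 50 nM biotinylated H3K9me3 peptide was read by AlphaScreen. Buffer was PBS pH 7.4 with 0.01% Tween-20. Incubations ran 30 min at room temperature, with 10 ug/mL donor/acceptor beads.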
(In general: In Alpha technology, singlet oxygen from a donor bead excites a nearby acceptor bead.)
Take `Cc1ccc(C)c(N2C(=O)N(Cc3c(F)cccc3Cl)c3ccccc3S2(=O)=O)c1`: the “activity change, negative = inhibition” value is 51.8%.
Consider `COc1cccc(CNC(=O)c2ccc3c(c2)sc2nc(-c4cccc(OC)c4)cn23)c1`, for which the “activity change, negative = inhibition” value was 37.8%.
With `CC(C)OP(=O)(OC(C)C)C(Nc1ccccc1)c1cccc([N+](=O)[O-])c1` (centres undefined), the “activity change, negative = inhibition” value is 15%.
`O=C(CN1CCCCCC1)Nc1ccc(Br)cc1Br`: the “activity change, negative = inhibition” value was 121%.
For `CCC(C)c1ccc2oc(-c3ccc(NC(=O)c4cc5ccccc5o4)cc3)nc2c1` (centres undefined), the “activity change, negative = inhibition” value is 5.45%.
Regarding `O=S(=O)(Nc1ccc2nc(-c3cccc(Cl)c3)oc2c1)c1ccccc1`, the “activity change, negative = inhibition” value was 33.4%.
On the same count and under the same terms, to `Brc1nc2ncnc(NCc3ccco3)c2[nH]1` belongs 7.51% [at 57 µM].
For `CCN(C(=O)Cn1cnc2sc(C)c(S(=O)(=O)N3CCN(c4ncccn4)CC3)c2c1=O)c1ccccc1F`, the “activity change, negative = inhibition” value was 46.6%.
Turning to `COC(=O)c1ccc(NC(=O)CSc2n[nH]c(-c3ccccc3)n2)cc1`, the “activity change, negative = inhibition” value is 32.5% [at 57 µM].
`Nc1ccc2[nH]c(=S)sc2c1`: the Potency was 28.2 µM (active).
Take `O=C(CN1CCCCCC1)Nc1ccc(Br)cc1[N+](=O)[O-]`: the Potency was 50.1 µM (active).
On the same count and under the same terms, to `C=CC1=C(C(=O)O)N2C(=O)[C@@H](NC(=O)/C(=N/OCC(=O)O)c3csc(N)n3)[C@H]2SC1` belongs 14.1 µM (active).
As for `CCOc1ccc(CNC(=O)CCc2c(C)nn(-c3ccc(N4CCCCC4)nn3)c2C)cc1`, the “activity change, negative = inhibition” value was 44.2%.
Regarding `Clc1ccccc1CSc1nnc(-c2ccco2)c(-c2ccco2)n1`, the Potency was 20 µM (active).
`COc1ccc(Cl)cc1NC(=O)CCS(=O)(=O)c1ccc(Br)cc1`: the Potency was 12.6 µM (active).
Regarding `CCOC(=O)C1=C(CC)Nc2ccccc2N=C1N`, the “activity change, negative = inhibition” value was -17.5%.
On to `COc1ccccc1N1CCN(C(CNC(=O)C(=O)NCc2ccc(C)cc2)c2cccnc2)CC1` (centres undefined), for which the “activity change, negative = inhibition” value was 40.3%.
On to `O=C(O)c1ccc2c(c1)N(Cc1ccc(F)cc1)C(=O)c1ccccc1S2=O` (centres undefined), for which the “activity change, negative = inhibition” value was 28.1%.
For the molecule `Oc1cc2c(cc1O)CN(C(=S)NCCc1ccc(Cl)cc1)CCC2`, the Potency is 50.1 µM (active).
As for `Cc1cccc(C)c1-n1c(C)cc(/C=C2\C(=O)NN(c3ccccc3)C2=O)c1C`, the Potency was 15.8 µM (active).
With `COCCCn1c(Cc2csc(Nc3cccc(Cl)c3)n2)nnc1SCC(=O)OC1CCCCC1`, the Potency is 50.1 µM (active).
`Cc1cc(NS(=O)(=O)c2ccc(NC(=O)c3ccccc3C)cc2)nc(C)n1`: the “activity change, negative = inhibition” value is 30.7%.
For `CCOc1ccc(N2CC(C)Cn3c2nc2c3c(=O)n(Cc3c(F)cccc3Cl)c(=O)n2C)cc1` (centres undefined), the “activity change, negative = inhibition” value is 46.2%.
As for `CC(C)(C)C1C/C(=C/c2ccco2)C(=O)/C(=C/c2ccco2)C1` (centres undefined), the Potency is 39.8 µM (active).
Turning to `CN1c2ccc(Cl)cc2-c2nc(SCC(=O)Nc3cc(F)ccc3F)ncc2S1(=O)=O`, the “activity change, negative = inhibition” value was 12%.
In the case of `COC(=O)c1cc(NC(=O)c2cnc(SC)nc2-c2ccccc2)cc(C(=O)OC)c1`, the “activity change, negative = inhibition” value is 36.3%.
For `CCOC(=O)c1ccc(NC(=O)Cn2cc(S(=O)(=O)Cc3ccccc3F)c3ccccc32)cc1`, the “activity change, negative = inhibition” value was -1.75%.
On to `COc1ccc(Br)cc1C1C2C=CCC(C)C2C(=O)N1Cc1ccccc1` (centres undefined), for which the “activity change, negative = inhibition” value was 31.3%.
On to `Cc1ccccc1Nc1c([N+](=O)[O-])ccc2nonc12`, for which the “activity change, negative = inhibition” value was -5.21%.
Still for that read-out and setting: to `Cc1c(-c2nsc(NC(=O)c3cccc(Cl)c3)n2)nnn1-c1ccccc1C(F)(F)F` belongs 20.1%.
With `COc1ccc(NC(=S)NCC2CCN(c3ccc(OC)cc3)C2)cc1` (centres undefined), the Potency is 25.1 µM (active).
As to `CCOC(=O)C1CCCN(C(=O)c2ccc(-n3ccc4ccccc43)s2)C1` (centres undefined), the “activity change, negative = inhibition” value was 99.9%.
Consider `CCOC(=O)c1c(NC(=O)c2cc(-c3ccc(Cl)cc3)on2)sc2c1CCCC2`, for which the “activity change, negative = inhibition” value is -6.48%.
`CCOCCCNC(=O)c1ccc2nc(CCc3ccccc3)oc2c1`: the “activity change, negative = inhibition” value is 19.6% [at 57 µM].
For `O=C(Nc1cccc2cccnc12)c1cccc2c(Br)cccc12`, the “activity change, negative = inhibition” value was 44.8%.
With `CCOc1ccc(C2C(C(=O)Nc3ccc(Cl)cc3)=C(C)Nc3nc(C(F)(F)F)nn32)cc1` (centres undefined), the Potency result is “inactive”.
For `O=C(CN1CCC(NC(=O)C2CC2)CC1)Nc1ccccc1[N+](=O)[O-]`, the “activity change, negative = inhibition” value is 13.5%.
`O=C(NC(=O)c1ccccc1N1CCCCC1)Nc1ccc(Br)cc1`: the “activity change, negative = inhibition” value is 32.7%.
For the molecule `COc1ccc(-c2noc(-c3ccc(N4CCN(c5ccccc5)CC4)c([N+](=O)[O-])c3)n2)cc1OC`, the “activity change, negative = inhibition” value is 41.2%.
For `CCCOC(=O)c1c(NC(=O)c2cc3nc(-c4ccc(OC)cc4)cc(C(F)(F)F)n3n2)sc2c1CCCC2`, the “activity change, negative = inhibition” value is 5.34%.
Consider `CCOc1ccc(CC(=O)NCCc2csc3nc(-c4ccccc4F)nn23)cc1`, for which the “activity change, negative = inhibition” value was 13.6% [at 57 µM].
With `COc1cc(N2CCCC2)c(OC)cc1/C=C(/C#N)c1cccc(Br)c1`, the Potency was 35.5 µM (active).
`Cn1c(=O)c(=O)n(C)c2cc(S(=O)(=O)NCCc3ccccc3)ccc21`: the “activity change, negative = inhibition” value is 26.9%.
Regarding `O=C(c1cccc(Br)c1)N1CCN(Cc2cc(=O)n3nc(-c4ccccc4)sc3n2)CC1`, the “activity change, negative = inhibition” value is 20.1% [at 57 µM].
Same read-out and setting: to `Cc1ccc(CNS(=O)(=O)c2ccc(-c3cc(C(F)(F)F)on3)s2)cc1` belongs 48.9%; to `CCn1c2c(c(=O)n3ncc(C(=O)N4CCN(c5ccccc5)CC4)c13)CN(Cc1ccc(OC)cc1)CC2`, 38.7% [at 57 µM].
Turning to `COc1cccc(Nc2nc3ccccc3c3nncn23)c1`, the “activity change, negative = inhibition” value is 48.6%.
On the same count and under the same terms, with `COc1cc(NC(=O)c2nn(-c3ccc(C)cc3)c(=O)c3c2c2ccccc2n3C)cc(OC)c1OC` the figure was 3.41%.
On to `Cc1ccc(OCC(=O)Nc2ccc(Cl)c(-c3nc4ccccc4[nH]3)c2)cc1C`, for which the “activity change, negative = inhibition” value is 41.1%.
